From PubChem BioAssay (Tox21)
Values without a mark were called inactive. Records with an inconclusive call do not appear. Entries that show only a call come without a potency. Calls of active or inactive are those of the source. Unless noted, calls come from the whole dose curve.

Experiments:
[1] = Nuclear factor erythroid 2-related factor 2/antioxidant responsive element (Nrf2/ARE) small molecule agonists: qHTS cell viability counter screen in human keratinocytes (AID 1919968; active = well fitted curve in the direction sought with a large enough effect in the repeat runs; an effect the other way counts as inactive or inconclusive; note: nearly all actives have a fitted effect of over 55% in size)
Method in brief: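 Measured as CellTiter-Fluor fluorescence, this readout tracks cytotoxicity in the same wells as the ARE-luciferase screen. HaCaT reporter cells (1,500/well) received compounds after a 5 h pre-incubation and were exposed for 23 h.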

[2] = Nuclear factor erythroid 2-related factor 2/antioxidant responsive element (Nrf2/ARE) small molecule agonists: luciferase reporter gene qHTS assay in human keratinocytes (AID 1919969); note: nearly all actives have a fitted effect of over 35% in size; note: potency is the fitted concentration of half-maximal effect
[3] = target: Gonadotropin-releasing hormone receptor (Homo sapiens) (UniProt P30968); assay: Human gonadotropin-releasing hormone receptor (GnRHR) small molecule agonists, calcium flux assay in GnRHR-HEK293 cells (AID 1920063); note: nearly all actives have a fitted effect of over 35% in size
Gonadotropin-releasing hormone receptor (Homo sapiens), sequence (P30968 whole entry, looked up): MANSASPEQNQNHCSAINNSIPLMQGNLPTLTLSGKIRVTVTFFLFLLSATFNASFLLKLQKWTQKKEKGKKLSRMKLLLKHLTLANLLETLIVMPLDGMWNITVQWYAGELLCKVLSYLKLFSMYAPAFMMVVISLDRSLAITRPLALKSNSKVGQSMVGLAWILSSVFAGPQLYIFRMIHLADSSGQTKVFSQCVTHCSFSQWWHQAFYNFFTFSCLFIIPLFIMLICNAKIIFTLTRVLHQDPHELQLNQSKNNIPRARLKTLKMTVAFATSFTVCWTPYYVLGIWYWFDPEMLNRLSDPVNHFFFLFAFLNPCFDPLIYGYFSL
Method in brief: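 Fluorescence kinetics (480 nm excitation, 540 nm emission; 3 min, 1 s steps) report calcium mobilisation in human GnRHR-HEK293 cells in agonist mode. Dye incubation: 1 h, 37 C.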

[4] = target: KiSS-1 receptor (Homo sapiens) (UniProt Q969F8); assay: Human kisspeptin (KISS1R) small molecule agonists, calcium flux assay in KISS1R-HEK293 cells (AID 1920064; active = well fitted curve in the direction sought with a large enough effect in the repeat runs; an effect the other way counts as inactive or inconclusive)
KiSS-1 receptor (Homo sapiens), sequence (Q969F8 whole entry, looked up): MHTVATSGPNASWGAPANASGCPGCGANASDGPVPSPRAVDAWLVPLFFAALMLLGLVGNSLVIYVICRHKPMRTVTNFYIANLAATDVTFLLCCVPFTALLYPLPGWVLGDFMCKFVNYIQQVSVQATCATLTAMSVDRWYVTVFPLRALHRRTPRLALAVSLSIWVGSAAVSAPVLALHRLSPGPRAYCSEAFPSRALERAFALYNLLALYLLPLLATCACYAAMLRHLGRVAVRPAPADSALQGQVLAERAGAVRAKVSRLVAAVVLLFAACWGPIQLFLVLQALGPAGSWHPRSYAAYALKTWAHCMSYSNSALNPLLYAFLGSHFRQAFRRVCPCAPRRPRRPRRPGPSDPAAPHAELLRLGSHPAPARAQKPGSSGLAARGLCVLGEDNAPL
Method in brief: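 Measures KISS1R agonism through calcium-sensitive dye fluorescence in stably transfected HEK293 cells, read for 3 min after pin-tool compound delivery; 15-point titrations in triplicate.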

[5] = G protein-coupled receptor (GPCR) small molecule agonists, calcium flux assay: HEK293 wild type cell line counter screen (AID 1920065)
Method in brief: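 Readout: fluorescence at 480 nm excitation/540 nm emission, sampled at 1 s intervals for 3 min. Cells had been cultured 18 h, then dye-loaded 1 h at 37 C before compound or ATP addition.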

[6] = p53 small molecule agonists, cell-based qHTS assay with human liver microsomes (AID 1963577);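 note: p53 response element beta-lactamase reporter cells with liver microsomes plus NADPH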
Method in brief: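 With metabolic activation: human liver microsomes (0.5 mg/mL final) plus NADPH (0.5 mg/mL final) added alongside compounds to p53RE-bla cells; 16 h 37 C exposure; beta-lactamase read by LiveBLAzer fluorescence.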

[7] = p53 small molecule agonists, cell-based qHTS assay with rat liver microsomes (AID 1963578)
Method in brief: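 Metabolic activation by rat liver microsomes and NADPH, each 0.5 mg/mL final, added right after compounds to p53RE-bla reporter cells (4,000/well, plated 5 h earlier). 16 h at 37 C, then LiveBLAzer substrate for 2 h at room temperature in the dark; fluorescence read-out.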

[8] = p53 small molecule agonists, cell-based qHTS assay with human liver microsomes: qHTS cell viability counter screen (AID 1963579); note: nearly all actives have a fitted effect of over 45% in size
Method in brief: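 Metabolic activation used human liver microsomes and NADPH, both 0.5 mg/mL final, over 16 hours at 37 C on p53RE-bla cells (4,000/well). Cytotoxicity measured by CellTiter-Glo luminescence, 30 min at room temperature.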

[9] = p53 small molecule agonists, cell-based qHTS assay with rat liver microsomes: qHTS cell viability counter screen (AID 1963580); note: nearly all actives have a fitted effect of over 45% in size
Method in brief: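 In HCT-116 cells carrying a p53 response element-bla reporter, compounds were metabolically activated in situ by rat liver microsomes with NADPH over 16 h. Cell ATP content then served as the cytotoxicity measure.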

[10] = p53 small molecule agonists, cell-based qHTS assay: qHTS cell viability counter screen (AID 1963581); note: nearly all actives have a fitted effect of over 45% in size
Method in brief: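 In the same plates used for the p53 bla reporter, HCT-116 cells given compounds for 16 h at 37 C received CellTiter-Glo; luminescence was recorded 30 min later at room temperature.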

[11] = p53 small molecule agonists, cell-based qHTS assay (AID 1963582; active = well fitted activation curve with a large enough effect in the signal ratio in the repeat runs, not every such curve was filed as active; the % refers to the signal ratio)
Method in brief: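 Compounds are pin-transferred in DMSO onto p53RE-bla cells and incubated 16 h at 37 C. The B/G FRET beta-lactamase substrate is then applied for 2 h at RT and fluorescence recorded.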

[12] = target: 5-hydroxytryptamine receptor 2A (Homo sapiens) (UniProt P28223); assay: 5-hydroxytryptamine receptor 2A (HTR2A) small molecule antagonists, cell-based qHTS assay (AID 1963586); note: nearly all actives have a fitted effect of over 45% in size
5-hydroxytryptamine receptor 2A (Homo sapiens), sequence (P28223 whole entry, looked up): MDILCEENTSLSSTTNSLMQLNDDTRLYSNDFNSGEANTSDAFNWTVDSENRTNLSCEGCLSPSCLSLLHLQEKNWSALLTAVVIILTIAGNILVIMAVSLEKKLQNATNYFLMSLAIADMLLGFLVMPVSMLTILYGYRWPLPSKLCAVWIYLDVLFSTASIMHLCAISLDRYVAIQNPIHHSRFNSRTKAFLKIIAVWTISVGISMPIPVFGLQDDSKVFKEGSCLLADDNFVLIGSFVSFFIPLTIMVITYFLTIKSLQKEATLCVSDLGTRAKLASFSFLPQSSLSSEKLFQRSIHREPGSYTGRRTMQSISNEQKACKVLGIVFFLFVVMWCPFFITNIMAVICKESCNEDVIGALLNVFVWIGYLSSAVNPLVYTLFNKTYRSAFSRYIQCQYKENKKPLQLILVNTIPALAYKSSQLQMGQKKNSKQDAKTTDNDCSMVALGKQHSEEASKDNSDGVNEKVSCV
Method in brief: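 Antagonist-mode intracellular calcium assay: DOI (4 nM) added after 5 min compound pre-incubation at room temperature to dye-loaded HTR2A-CHO cells. Fluorescence followed for 3 min, sampled every second.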

[13] = target: 5-hydroxytryptamine receptor 2A (Homo sapiens) (UniProt P28223); assay: 5-hydroxytryptamine receptor 2A (HTR2A) small molecule agonists, cell-based qHTS assay (AID 1963587); note: nearly all actives have a fitted effect of over 30% in size
Method in brief: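 HTR2A-CHO cells, plated 18 h at 37 C/5% CO2, dye-loaded 1 h at 37 C; compounds in DMSO added by pin tool (agonist mode). Intracellular calcium flux read as kinetic fluorescence on FDSS over 2 min at 1 s intervals.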

[14] = target: Muscarinic acetylcholine receptor M1 (Homo sapiens) (UniProt P11229); assay: Cholinergic receptor muscarinic 1 (CHRM1) small molecule antagonists, cell-based qHTS assay (AID 1963588); note: nearly all actives have a fitted effect of over 40% in size
Muscarinic acetylcholine receptor M1 (Homo sapiens), sequence (P11229 whole entry, looked up): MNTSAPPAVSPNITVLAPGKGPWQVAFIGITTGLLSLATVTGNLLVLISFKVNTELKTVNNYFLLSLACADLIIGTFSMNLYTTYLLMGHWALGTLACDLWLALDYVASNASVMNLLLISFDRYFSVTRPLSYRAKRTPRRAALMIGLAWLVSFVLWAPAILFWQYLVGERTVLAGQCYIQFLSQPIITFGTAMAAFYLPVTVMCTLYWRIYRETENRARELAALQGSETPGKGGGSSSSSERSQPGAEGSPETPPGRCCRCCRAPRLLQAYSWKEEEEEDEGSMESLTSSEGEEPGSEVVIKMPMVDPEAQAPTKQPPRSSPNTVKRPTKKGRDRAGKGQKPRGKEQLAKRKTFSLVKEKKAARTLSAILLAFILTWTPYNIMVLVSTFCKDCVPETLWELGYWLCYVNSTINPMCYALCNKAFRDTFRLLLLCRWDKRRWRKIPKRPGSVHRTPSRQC
Method in brief: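 CHRM1-CHO calcium-flux assay, antagonist mode. Cells were seeded 18 h, dye-loaded 1 h at 37 C and given compound for 5 min at RT, then acetylcholine was added at 50nM. FDSS fluorescence was read 3 min; 15 concentrations, three runs.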

[15] = target: Muscarinic acetylcholine receptor M1 (Homo sapiens) (UniProt P11229); assay: Cholinergic receptor muscarinic 1 (CHRM1) small molecule agonists, cell-based qHTS assay (AID 1963589); note: nearly all actives have a fitted effect of over 35% in size
Method in brief: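 Each compound was tested at 15 concentrations across three independent runs on dye-loaded CHO cells stably expressing human CHRM1, reading intracellular calcium fluorescence kinetically at 1 sec intervals.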

[16] = cAMP Responsive Elements (CRE) small molecule agonists, cell-based qHTS assay (AID 1963590)
Method in brief: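 Cell line: CRE-bla HEK 293T; medium DMEM/10% dialyzed FBS/0.1 mM NEAA/1 mM pyruvate/25 mM HEPES; 3 h compound exposure; beta-lactamase FRET readout after 2 h substrate loading at RT.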

[17] = cAMP Responsive Elements (CRE) small molecule antagonists, cell-based qHTS assay (AID 1963591; active = well fitted inhibition curve with a large enough effect in the signal ratio in the repeat runs, not every such curve was filed as active; the % refers to the signal ratio)
Method in brief: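 Inhibition of NKH477-driven (0.25 uM final) CRE-beta-lactamase signal in HEK293T cells, 3 h compound exposure at 37 °C, detected by FRET substrate fluorescence.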

[18] = target: Beta-2 adrenergic receptor (Homo sapiens) (UniProt P07550); assay: Adrenergic beta2 receptor (ADRB2) small molecule antagonists, cell-based qHTS assay (AID 1963592); note: series mostly up to about 92 µM; nearly all actives have a fitted effect of over 50% in size
Beta-2 adrenergic receptor (Homo sapiens), sequence (P07550 whole entry, looked up): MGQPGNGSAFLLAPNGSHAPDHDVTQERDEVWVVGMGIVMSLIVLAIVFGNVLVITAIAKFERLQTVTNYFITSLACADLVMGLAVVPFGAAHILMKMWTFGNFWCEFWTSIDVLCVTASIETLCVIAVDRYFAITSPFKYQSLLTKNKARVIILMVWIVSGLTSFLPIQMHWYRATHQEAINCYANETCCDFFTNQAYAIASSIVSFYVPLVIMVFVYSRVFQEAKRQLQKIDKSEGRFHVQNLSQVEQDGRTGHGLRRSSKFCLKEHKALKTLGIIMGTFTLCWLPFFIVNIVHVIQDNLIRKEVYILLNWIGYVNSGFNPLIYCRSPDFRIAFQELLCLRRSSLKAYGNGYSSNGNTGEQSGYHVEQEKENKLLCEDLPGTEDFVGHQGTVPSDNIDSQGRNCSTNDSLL
Method in brief: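 Cells (CHO, stable ADRB2 overexpression) incubated 18-20hr at 37C; compounds added from DMSO; agonist mix (1nM isoproterenol, 100uM IBMX, 25uM Ro-20-1724) added; 0.5hr RT; d2-cAMP and anti-cAMP-cryptate added; 1hr RT; 665/615 nm read.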

[19] = target: D(2) dopamine receptor (Homo sapiens) (UniProt P14416); assay: Dopamine D2 receptor (DRD2) small molecule agonists, cell-based qHTS assay (AID 1963594); note: nearly all actives have a fitted effect of over 35% in size
D(2) dopamine receptor (Homo sapiens), sequence (P14416 whole entry, looked up): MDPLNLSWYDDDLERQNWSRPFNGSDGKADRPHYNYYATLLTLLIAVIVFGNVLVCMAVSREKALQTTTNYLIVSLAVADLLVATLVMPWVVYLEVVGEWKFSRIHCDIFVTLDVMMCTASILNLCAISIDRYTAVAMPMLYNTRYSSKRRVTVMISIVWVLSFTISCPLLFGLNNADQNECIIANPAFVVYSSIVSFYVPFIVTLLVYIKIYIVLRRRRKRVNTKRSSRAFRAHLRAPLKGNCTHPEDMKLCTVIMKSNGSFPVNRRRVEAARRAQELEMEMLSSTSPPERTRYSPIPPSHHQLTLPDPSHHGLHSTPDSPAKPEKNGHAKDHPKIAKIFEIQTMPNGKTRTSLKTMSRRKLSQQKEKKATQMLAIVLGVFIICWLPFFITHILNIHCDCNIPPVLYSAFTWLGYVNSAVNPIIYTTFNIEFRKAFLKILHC
Method in brief: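 HEK293 cells stably expressing DRD2 were cultured 24 h at 37 C, then given Ro20-1724 (0.1 mM final) and compounds for 10 min at room temperature. NKH477 (200nM) was then added for 30 min. cAMP was read by HTRF.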

[20] = target: D(2) dopamine receptor (Homo sapiens) (UniProt P14416); assay: Dopamine D2 receptor (DRD2) small molecule antagonists, cell-based qHTS assay (AID 1963595; active = well fitted inhibition curve with a large enough effect in the signal ratio in the repeat runs, with a control signal flat; the % refers to the signal ratio)
Method in brief: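 Human DRD2 antagonist qHTS measuring cAMP by HTRF. The cells are exposed to compound for 10 min, then to NKH477 (200 nM) and quinpirole (12 nM) for 30 min at RT, with Ro20-1724 (0.1 mM) present throughout.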

SMILES	Potency [1]	Potency [2]	Potency [3]	Potency [4]	Potency [5]	Potency [6]	Potency [7]	Potency [8]	Potency [9]	Potency [10]	Potency [11]	Potency [12]	Potency [13]	Potency [14]	Potency [15]	Potency [16]	Potency [17]	Potency [18]	Potency [19]	Potency [20]
C1=Cc2ccccc2C1	inactive	inactive	inactive	inactive	inactive	inactive	inactive	inactive	inactive	inactive	inactive	inactive	inactive	inactive	inactive	inactive	inactive	inactive	inactive	inactive
CC(C)CC=O	inactive	inactive	inactive	inactive	inactive	inactive	inactive	inactive	inactive	inactive	inactive	inactive	inactive	inactive	inactive	inactive	inactive	inactive	inactive	inactive
NC(=O)Cc1cccc(C(=O)c2ccccc2)c1N	inactive	inactive	inactive	inactive	inactive	inactive	inactive	inactive	inactive	inactive	inactive	inactive	inactive	inactive	inactive	inactive	inactive	inactive	inactive	inactive
N#[N+]c1ccc2c(S(=O)(=O)[O-])cccc2c1O	inactive	inactive	inactive	inactive	inactive	inactive	inactive	inactive	inactive	inactive	inactive	inactive	inactive	inactive	inactive	inactive	inactive	inactive	inactive	inactive
CC(CO)c1ccccc1 (stereo not given)	inactive	inactive	inactive	inactive	inactive	inactive	inactive	inactive	inactive	inactive	inactive	inactive	inactive	inactive	inactive	inactive	inactive	inactive	inactive	inactive
CCn1cc(C(=O)O)c(=O)c2cnc(N3CCNCC3)nc21	inactive	inactive	inactive	inactive	inactive	inactive	inactive	inactive	inactive	inactive	inactive	inactive	inactive	inactive	inactive	inactive	inactive	inactive	inactive	inactive
CCCCSCCCC	inactive	inactive	inactive	inactive	inactive	inactive	inactive	inactive	inactive	inactive	inactive	inactive	inactive	inactive	inactive	inactive	inactive	inactive	inactive	inactive
c1c[nH]cn1	inactive	inactive	inactive	inactive	inactive	inactive	inactive	inactive	inactive	inactive	inactive	inactive	inactive	inactive	inactive	inactive	inactive	inactive	inactive	inactive
CCC(C)=O	inactive	inactive	inactive	inactive	inactive	inactive	inactive	inactive	inactive	inactive	inactive	inactive	inactive	inactive	inactive	inactive	inactive	inactive	inactive	inactive
c1ccc(CNc2ncnc3c2ncn3C2CCCCO2)cc1 (stereo not given)	inactive	1720 nM (active)	inactive	inactive	inactive	inactive	inactive	inactive	inactive	inactive	inactive	inactive	inactive	inactive	inactive	inactive	inactive	inactive	inactive	inactive
O=c1[nH]c2ccc(Cl)cc2o1	inactive	inactive	inactive	inactive	inactive	inactive	inactive	inactive	inactive	inactive	inactive	inactive	inactive	inactive	inactive	inactive	inactive	inactive	inactive	inactive
CC(C)CC(C)(N)C#N (stereo not given)	inactive	inactive	inactive	inactive	inactive	inactive	inactive	inactive	inactive	inactive	inactive	inactive	inactive	inactive	inactive	inactive	inactive	inactive	inactive	inactive
CCC(=O)Nc1cccc(N)c1	inactive	inactive	inactive	inactive	inactive	inactive	inactive	inactive	inactive	inactive	inactive	inactive	inactive	inactive	inactive	inactive	inactive	inactive	inactive	inactive
CCOC=C(C(=O)OCC)C(=O)OCC	inactive	inactive	inactive	inactive	inactive	inactive	inactive	inactive	inactive	inactive	inactive	inactive	inactive	inactive	inactive	inactive	inactive	inactive	inactive	inactive
